Results from the supplement of paper PMC9262897, “Low-cost anti-mycobacterial drug discovery using engineered E. coli” (Nature Communications, 2022).
Counter-ions that a name gives are not always drawn. ± gives the standard deviation of the averaged measurements.

How the values were obtained:
Assay in all cases: growth (OD600 after 10 h); higher = more growth (less inhibition)
[1] = system: E. coli TESEC Alr+ wild-type control; details: compound 0.1 mM; raw OD600 reference: median of DMSO wells 0.241, cell-free background 0.041
Method: (§1)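 TESEC Mtb Alr E. coli, or the Alr+ wild-type control, in 384-well plates with Prestwick library compounds at 0.1 mM and 1% DMSO, across arabinose induction levels of 1E3 to 1E7 nM. Growth is read as OD600 after 10 h at 37 °C in triplicate biological replicates.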

E. coli TESEC Mtb Alr [2] = details: compound 0.1 mM
Method: as §1

E. coli TESEC Mtb Asd = details: compound 0.1 mM
Method: (§2)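 TESEC E. coli strains in which the native enzyme is deleted and replaced by arabinose-inducible Mtb Asd, DapB, CysH or TrpD, each grown in its selective medium. Strains were screened against the Prestwick library at 0.1 mM and 1% DMSO in 384-well format at low and high arabinose induction. Growth is read as OD600 after 10 h in triplicate.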

E. coli TESEC Mtb DapB = details: compound 0.1 mM
Method: as §2

[3] = system: E. coli TESEC Alr+ wild-type control; details: compound 0.1 mM; raw OD600 reference: median of DMSO wells 0.49, cell-free background 0.052
Method: (§3)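 TESEC Mtb Alr E. coli (ΔaraC ΔtolC ΔentC Δalr ΔdadX, arabinose-inducible Mtb Alr) or the Alr+ wild-type control strain, grown in defined M9-fructose medium without D-alanine in 96-well plates with Prestwick library compounds at 0.1 mM and 1% DMSO. Low Alr induction is 0.1 µM arabinose and high induction is 10 mM arabinose.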

E. coli TESEC Mtb Alr [4] = details: compound 0.1 mM; remark: listed apart in the source
Method: as §3

[5] = arabinose 1000 nM, raw OD600 reference: median of DMSO wells 0.294, cell-free background 0.041
[6] = arabinose 10000 nM, raw OD600 reference: median of DMSO wells 0.264, cell-free background 0.041
[7] = arabinose 100000 nM, raw OD600 reference: median of DMSO wells 0.201, cell-free background 0.041
[8] = arabinose 1000000 nM, raw OD600 reference: median of DMSO wells 0.193, cell-free background 0.041
[9] = arabinose 10000000 nM, raw OD600 reference: median of DMSO wells 0.146, cell-free background 0.041
[10] = arabinose induction (level): High, raw OD600 reference: median of DMSO wells 0.331, cell-free background 0.041
[11] = arabinose induction (level): Low, raw OD600 reference: median of DMSO wells 0.417, cell-free background 0.041
[12] = arabinose induction (level): High, raw OD600 reference: median of DMSO wells […], cell-free background 0.041
[13] = arabinose induction (level): Low, raw OD600 reference: median of DMSO wells 0.227, cell-free background 0.041
[14] = arabinose 100 nM, raw OD600 reference: median of DMSO wells 0.413, cell-free background 0.052
[15] = arabinose 10000000 nM, raw OD600 reference: median of DMSO wells […], cell-free background 0.052

SMILES | growth [1] | growth (E. coli TESEC Mtb Alr [2]; [5]) | growth (E. coli TESEC Mtb Alr [2]; [6]) | growth (E. coli TESEC Mtb Alr [2]; [7]) | growth (E. coli TESEC Mtb Alr [2]; [8]) | growth (E. coli TESEC Mtb Alr [2]; [9]) | growth (E. coli TESEC Mtb Asd; [10]) | growth (E. coli TESEC Mtb Asd; [11]) | growth (E. coli TESEC Mtb DapB; [12]) | growth (E. coli TESEC Mtb DapB; [13]) | growth [3] | growth (E. coli TESEC Mtb Alr [4]; [14]) | growth (E. coli TESEC Mtb Alr [4]; [15])
Cc1cn[nH]c1 [Fomepizole] | 0.242 ± 0.0098 | 0.2912 ± 0.0021 | 0.249 ± 0.0059 | 0.231 ± 0.024 | 0.178 ± 0.003 | 0.137 ± 0.0022 | 0.233 ± 0.036 | 0.364 ± 0.065 | 0.193 ± 0.014 | 0.215 ± 0.0091 | 0.554 ± 0.016 | 0.423 ± 0.011 | 0.367 ± 0.017
CO[C@@H]1[C@@H](O[C@@H]2O[C@H](C)[C@@H](O[C@H]3C[C@@](C)(O)[C@@H](OC(=O)CC(C)C)[C@H](C)O3)[C@H](N(C)C)[C@H]2O)[C@@H](CC=O)C[C@@H](C)[C@@H](O)/C=C/C=C/C[C@@H](C)OC(=O)C[C@H]1OC(C)=O [Josamycin] | 0.04167 ± 0.00025 | 0.04093 ± 5.8e-05 | 0.0406 ± 0.00026 | 0.04147 ± 0.00015 | 0.04073 ± 0.00029 | 0.04137 ± 5.8e-05 | 0.0609 ± 0.0067 | 0.0594 ± 0.0064 | 0.0494 ± 0.00059 | 0.0568 ± 0.0075 | 0.0528 ± 0.0019 | 0.0755 ± 0.021 | 0.0519 ± 0.00093
O=C(O)c1cn(C2CC2)c2cc(N3CCNCC3)c(F)cc2c1=O [Ciprofloxacin hydrochloride monohydrate] | 0.0408 ± 0.00053 | 0.0398 ± 0.0012 | 0.0399 ± 0.0009 | 0.0402 ± 0.0002 | 0.0391 ± 0.00026 | 0.0402 ± 0.00036 | 0.0484 ± 0.0012 | 0.0498 ± 0.001 | 0.049 ± 0.00046 | 0.0712 ± 0.04 | 0.0505 ± 0.0005 | 0.0528 ± 0.00085 | 0.0527 ± 0.0033
CCC1(c2ccccc2)NC(=O)N(C)C1=O (stereo not given) [Mephenytoin] | 0.249 ± 0.0037 | 0.299 ± 0.0081 | 0.287 ± 0.011 | 0.201 ± 0.014 | 0.204 ± 0.013 | 0.152 ± 0.0052 | 0.235 ± 0.029 | 0.328 ± 0.072 | 0.184 ± 0.013 | 0.24 ± 0.037 | 0.501 ± 0.091 | 0.427 ± 0.0055 | 0.31 ± 0.011
CC(CNC1CCCCC1)OC(=O)c1ccccc1 (stereo not given) [Hexylcaine hydrochloride] | 0.242 ± 0.016 | 0.303 ± 0.0092 | 0.273 ± 0.0072 | 0.191 ± 0.0085 | 0.173 ± 0.0098 | 0.1577 ± 0.0015 | 0.452 ± 0.026 | 0.489 ± 0.039 | 0.2 ± 0.027 | 0.233 ± 0.024 | 0.552 ± 0.022 | 0.409 ± 0.016 | 0.309 ± 0.0087
Nc1ccccc1S(N)(=O)=O [2-Aminobenzenesulfonamide] | 0.239 ± 0.0094 | 0.296 ± 0.019 | 0.255 ± 0.0044 | 0.198 ± 0.0049 | 0.187 ± 0.0032 | 0.137 ± 0.004 | 0.399 ± 0.029 | 0.49 ± 0.028 | 0.2 ± 0.019 | 0.202 ± 0.019 | 0.566 ± 0.029 | 0.416 ± 0.013 | 0.343 ± 0.0096
CN1Cc2c(N)cccc2C(c2ccccc2)C1 (stereo not given) [Nomifensine maleate] | 0.225 ± 0.0061 | 0.273 ± 0.0089 | 0.249 ± 0.0043 | 0.19 ± 0.036 | 0.1674 ± 0.0015 | 0.141 ± 0.0063 | 0.243 ± 0.026 | 0.357 ± 0.038 | 0.175 ± 0.013 | 0.181 ± 0.025 | 0.498 ± 0.078 | 0.4122 ± 0.0024 | 0.348 ± 0.019
CCCC(=O)Nc1ncnc2c1ncn2[C@@H]1O[C@@H]2COP(=O)(O)O[C@H]2[C@H]1OC(=O)CCC [Bucladesine sodium salt] | 0.25 ± 0.0053 | 0.31 ± 0.019 | 0.275 ± 0.0043 | 0.206 ± 0.015 | 0.189 ± 0.0065 | 0.138 ± 0.012 | 0.355 ± 0.06 | 0.47 ± 0.008 | 0.2 ± 0.016 | 0.218 ± 0.014 | 0.565 ± 0.093 | 0.405 ± 0.011 | 0.362 ± 0.013
O=C(O)COC(=O)Cc1ccccc1Nc1c(Cl)cccc1Cl [Aceclofenac] | 0.154 ± 0.0035 | 0.205 ± 0.019 | 0.223 ± 0.015 | 0.12 ± 0.007 | 0.141 ± 0.0064 | 0.132 ± 0.012 | 0.205 ± 0.026 | 0.263 ± 0.011 | 0.156 ± 0.0075 | 0.176 ± 0.028 | 0.424 ± 0.0057 | 0.352 ± 0.034 | 0.244 ± 0.015
CC(C)NCC(O)c1ccc(O)c(O)c1 (single isomer, unassigned; (-)) [(-)-Isoproterenol hydrochloride] | 0.236 ± 0.0036 | 0.289 ± 0.0076 | 0.278 ± 0.015 | 0.184 ± 0.02 | 0.199 ± 0.004 | 0.143 ± 0.0042 | 0.281 ± 0.052 | 0.392 ± 0.03 | 0.191 ± 0.014 | 0.23 ± 0.035 | 0.539 ± 0.066 | 0.4345 ± 0.003 | 0.32 ± 0.02
CN[C@H](CC(C)C)C(=O)N[C@H]1C(=O)N[C@@H](CC(N)=O)C(=O)N[C@H]2C(=O)N[C@H]3C(=O)N[C@H](C(=O)N[C@H](C(=O)O)c4cc(O)cc(O)c4-c4cc3ccc4O)[C@H](O)c3ccc(c(Cl)c3)Oc3cc2cc(c3O[C@@H]2O[C@H](CO)[C@@H](O)[C@H](O)[C@H]2O[C@H]2C[C@](C)(N)[C@H](O)[C@H](C)O2)Oc2ccc(cc2Cl)[C@H]1O [Vancomycin hydrochloride] | 0.0502 ± 0.0016 | 0.084 ± 0.073 | 0.03873 ± 0.00032 | 0.0413 ± 0.0026 | 0.0388 ± 0.00044 | 0.0471 ± 0.0044 | 0.0662 ± 0.0062 | 0.0563 ± 0.011 | 0.0659 ± 0.0035 | 0.0604 ± 0.0036 | 0.0581 ± 0.0048 | 0.217 ± 0.15 | 0.0507 ± 0.00062
Nc1cc(C(Cl)=C(Cl)Cl)c(S(N)(=O)=O)cc1S(N)(=O)=O [Clorsulon] | 0.224 ± 0.0038 | 0.278 ± 0.0056 | 0.269 ± 0.0061 | 0.214 ± 0.029 | 0.179 ± 0.0043 | 0.15 ± 0.0072 | 0.283 ± 0.025 | 0.3101 ± 0.0016 | 0.216 ± 0.014 | 0.248 ± 0.016 | 0.53 ± 0.0087 | 0.414 ± 0.011 | 0.335 ± 0.025
CNC[C@H](O)[C@@H](O)[C@H](O)[C@H](O)CO [Meglumine] | 0.237 ± 0.0045 | 0.306 ± 0.016 | 0.254 ± 0.0031 | 0.212 ± 0.025 | 0.188 ± 0.0027 | 0.136 ± 0.0042 | 0.325 ± 0.022 | 0.408 ± 0.066 | 0.199 ± 0.049 | 0.235 ± 0.017 | 0.548 ± 0.015 | 0.404 ± 0.019 | 0.356 ± 0.011
CC(C)Cc1ccc([C@H](C)C(=O)O)cc1 [S-(+)-ibuprofen] | 0.236 ± 0.012 | 0.269 ± 0.013 | 0.24 ± 0.006 | 0.166 ± 0.0055 | 0.194 ± 0.0082 | 0.129 ± 0.0024 | 0.262 ± 0.015 | 0.311 ± 0.0056 | 0.196 ± 0.014 | 0.18 ± 0.016 | 0.615 ± 0.082 | 0.402 ± 0.012 | 0.329 ± 0.004
CN(C/C=C/c1ccccc1)Cc1cccc2ccccc12 [Naftifine hydrochloride] | 0.0432 ± 0.0006 | 0.0444 ± 0.001 | 0.04317 ± 0.00021 | 0.045 ± 0.0005 | 0.0437 ± 0.0015 | 0.0527 ± 0.00066 | 0.269 ± 0.035 | 0.313 ± 0.069 | 0.125 ± 0.008 | 0.133 ± 0.0053 | 0.374 ± 0.0058 | 0.266 ± 0.14 | 0.052 ± 0.0013
